Assay outcomes (PubChem)
MITF primary = inhibitors of human MITF. O75030. AlphaScreen MITF homodimerization, bead proximity signal. 650,000 compounds, 0.91% hits. inhibition, % at 2.6 µM; in the data active means inhibition above about 50%
Target sequence (O75030 whole entry, looked up): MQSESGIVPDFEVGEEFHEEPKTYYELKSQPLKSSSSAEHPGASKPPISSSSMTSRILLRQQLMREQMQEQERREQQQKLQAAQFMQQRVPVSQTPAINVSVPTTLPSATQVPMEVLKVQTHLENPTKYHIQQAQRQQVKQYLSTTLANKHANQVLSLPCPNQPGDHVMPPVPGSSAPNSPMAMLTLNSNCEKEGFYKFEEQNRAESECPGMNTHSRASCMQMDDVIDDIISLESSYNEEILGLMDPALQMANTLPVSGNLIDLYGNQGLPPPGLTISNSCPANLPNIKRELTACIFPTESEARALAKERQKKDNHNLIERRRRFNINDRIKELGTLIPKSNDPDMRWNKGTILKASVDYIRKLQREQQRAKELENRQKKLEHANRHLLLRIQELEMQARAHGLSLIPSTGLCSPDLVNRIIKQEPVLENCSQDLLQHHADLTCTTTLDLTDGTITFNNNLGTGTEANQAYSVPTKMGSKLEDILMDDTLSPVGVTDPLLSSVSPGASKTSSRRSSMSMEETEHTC
GPR151 activ = activators of human GPR151 | Q8TDV0 | PathHunter beta-arrestin GPR151 cells, luminescence | activation, % at 11.2 µM | 650,000 compounds, 1% hits | AID 1508602; in the data active means activation above about 4.9%
FBW7 act = human FBW7 E3 ligase activation, primary screen. normalized activity (activation), % at 26.1 µM. AlphaScreen FBW7–phospho-cyclin E peptide binding, activator screen. Q969H0. 650,000 compounds, 0.13% hits; in the data active means normalized activity above about 1.9%;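 further: purified mutant Fbw7 with reduced substrate affinity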
TEAD-YAP block = TEAD-YAP interaction inhibition. 640,000 compounds, 1.4% hits. inhibition, % at 9.12 µM. HEK-TIYL cells, TEAD-Gal4/YAP UAS-luciferase luminescence. AID 1259422; in the data active means inhibition above about 32%
MITF inh conf = human MITF inhibition, confirmation; inhibition, % at 2.6 µM; 4,700 compounds, 16% hits; shares compounds with MITF primary; AlphaScreen MITF homodimerization, biotin/His-MITF beads;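 active means inhibition above a cutoff derived from the DMSO control wells, cut at about 28% in these data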;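 further: inhibitors lower the bead chemiluminescence by keeping MITF from dimerizing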
AlphaScreen DR = optically interferes with AlphaScreen signal in dose response | shares compounds with MITF primary | AlphaScreen optical interference counterscreen, cell-free | IC50, µM | 480 compounds, 6% hits; call rule not given here
AS interf ctr = optically interferes with AlphaScreen signal; LysRS AlphaScreen counterscreen, signal interference, triplicate; inhibition, % at 2.6 µM; 4,700 compounds, 7.6% hits; shares compounds with MITF primary;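 active means inhibition above a cutoff derived from the DMSO control wells, cut at about 30% in these data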
Hits are given with their value; - = inactive; . = not tested or not shown. Compounds with a hit are over-represented: about 3.4% of the library has one in this group of screens.

SMILES | MITF primary | GPR151 activ | FBW7 act | TEAD-YAP block | MITF inh conf | AS interf ctr | others
CCCN1CCC(N2CCN(c3ccc([N+](=O)[O-])cc3)CC2)CC1 | 54.7 | - | - | - | - | -
CNC(=O)c1ccc2c(c1)N=C(C)c1cc(Cl)ccc1S2 | - | - | - | - | . | .
COc1ccc(C)cc1NC(=O)c1sc2ncn(CC(=O)N3CC(C)CC(C)C3)c(=O)c2c1C (stereo unspecified) | - | - | - | - | . | .
COc1ccccc1C(=O)Nc1ccc(C2(C#N)CCCC2)cc1 | 64.6 | - | - | - | - | -
CC(NCC1(N2CCOCC2)CCCCC1)C(=O)N1CCc2ccccc21 (stereo unspecified) | 53 | - | - | - | - | -
O=C(NCC1CCCN(Cc2ccc(OCc3ccccc3)cc2)C1)c1cccnc1 (stereo unspecified) | 50.6 | - | - | - | - | -
COc1ccccc1C1C(C(C)=O)=C(O)C(=O)N1CCNCCO (stereo unspecified) | - | - | - | - | . | .
CCOC(=O)c1c(-c2ccc(C)c(C)c2)csc1NC(=O)CSc1ncnc2sc3c(c12)CCCC3 | - | - | - | - | . | .
CS(=O)(=O)Nc1ccc(-c2nnc(SCC(=O)Nc3ccccc3Cl)o2)cc1 | - | - | - | - | . | .
COc1cccc(NCc2ccc(O)c3ncccc23)c1 | 56 | - | - | 92 | 93 | 92
CC(=O)N1CCN(c2nc(-c3ccccc3)c3cc(Cl)ccc3n2)CC1 | - | - | - | - | . | .
COc1ccccc1C(=O)Nc1ccccc1-c1nnn(CC(N)=O)n1 | 92.8 | - | - | - | - | -
O=C(NCCc1ccc(O)cc1)c1cccc(-c2cccs2)c1 | 51.9 | - | - | - | 40.7 | - | AlphaScreen DR=-
Ic1ccc(Nc2nc(Nc3ccccc3)nc(N3CCOCC3)n2)cc1 | - | - | - | - | . | .
COc1ccc(CCNC(C)CC(=O)Nc2ccccc2)cc1 (stereo unspecified) | 56 | - | - | - | - | -
O=C(Nc1ccc(Br)cc1F)c1ccc(Cl)c([N+](=O)[O-])c1 | - | - | - | - | . | .
O=C1c2ccc([N+](=O)[O-])cc2C(=O)N1c1cc(Br)c(O)c(Br)c1 | 69 | - | - | - | 75 | - | AlphaScreen DR=-
Brc1ccccc1-c1nn2c(C3COc4ccccc4O3)nnc2s1 (stereo unspecified) | - | - | - | - | . | .
CCN1/C(=C/C=C/c2cc[n+](CC)c3ccccc23)C=Cc2ccccc21 | - | - | - | - | . | .
O=C(O)CNC(=O)c1cccc(OC(F)F)c1 | - | - | - | - | . | .
OC(CNCC(c1ccco1)N1CCCC1)COCc1ccccc1Cl (stereo unspecified) | 61 | - | - | - | - | -
O=[N+]([O-])c1ccc(-c2cnnn2-c2ccc([N+](=O)[O-])cc2Br)cc1 | - | - | - | - | . | .
Cc1ccc(S(=O)(=O)N2CCN(C(=O)CN3CCN(C)CC3)C2C(C)C)cc1 (stereo unspecified) | - | - | - | - | . | .
CC1(C)[C@H]2CC=C(CN3CCOc4ccc(CN5CCC(O)CC5)cc4C3)[C@@H]1C2 | - | - | - | - | . | .
Cc1cc(C)cc(C(=O)O/N=C(\N)c2cccnc2)c1 | 56 | - | - | - | - | -
SMILES | MITF primary | GPR151 activ | FBW7 act | TEAD-YAP block | MITF inh conf | AS interf ctr | others
CC(=O)c1oc2ccc3c(C)cc(=O)oc3c2c1C | - | - | - | - | . | .
COCCCN1C(=O)C2C(C(=O)Nc3cccc(OC)c3)C3C=CC2(O3)C1C(=O)NC1CCCCC1C (stereo unspecified) | - | - | - | - | . | .
NCCCNc1c2c(nc3cc(-c4ccc(Cl)cc4)nn13)CCC2 | 54 | - | - | - | - | -
O=C(CCN1C(=O)c2ccccc2C1=O)CN1CCC(Cn2cnc3ccccc32)CC1 | 59.4 | - | - | - | - | -
CC(C)[C@H]1NC(=O)[C@H]2CN(C(=O)NC3CCCCC3)CCN2C1=O | 76 | - | - | - | 72 | - | AlphaScreen DR=-
CN1CCN(C(CNC(=O)c2ccc(-c3ccccc3)cc2)c2ccsc2)CC1 (stereo unspecified) | 55 | - | - | - | - | -
COc1ccc2c(c1)CC(C(=O)Nc1ccc(-c3cn[nH]c3)cc1OCC#N)CO2 (stereo unspecified) | 52.1 | - | - | - | 42.8 | - | AlphaScreen DR=-
COc1ccccc1CN1CCN(Cc2ccccc2C(F)(F)F)CC1 | 70 | - | - | - | - | -
CN(CCc1ccccn1)Cc1ccc2c(c1)OCO2 | 63 | - | - | - | - | -
CN(Cc1ccccc1)C1CCN(Cc2ccncc2)CC1 | 81 | - | - | - | - | -
COc1ccc(OC)c(CN2CCN(S(=O)(=O)c3ccccc3)CC2)c1 | - | - | - | - | . | .
COCCn1nnnc1CN1CCSCC1 | 55.8 | - | - | - | - | -
